Several values for one entry are separate records, joined by “and”; a condition that tells them apart may be missing. Equal entries are not always repeated. Hit rate of the full screen: of about 310,000 compounds, about 11,000 (3.5%) were called active. Inconclusive results (about 4%) are left out. This is one part of a sample in which actives are shown more often than they occur. The calls are words filed in the database; no cut-off is given here.
The compounds below were run against T1, 4'-phosphopantetheinyl transferase ffp (Bacillus subtilis) (UniProt Q9F4F7) (assay: qHTS Assay for Inhibitors of Bacillus subtilis Sfp phosphopantetheinyl transferase (PPTase).).
T1 sequence (whole entry): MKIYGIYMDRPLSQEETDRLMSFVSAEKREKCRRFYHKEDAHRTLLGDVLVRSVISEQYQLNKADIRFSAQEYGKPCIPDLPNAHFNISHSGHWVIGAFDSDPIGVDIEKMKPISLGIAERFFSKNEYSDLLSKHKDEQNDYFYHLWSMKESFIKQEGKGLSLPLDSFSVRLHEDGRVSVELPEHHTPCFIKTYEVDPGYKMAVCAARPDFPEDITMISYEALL
Assay type: functional

Row | Structure (SMILES) | Potency
1 | N[C@H](CCC(=O)O)C(=O)O | 44.7 µM (active) and 56.2 µM (active)
2 | N[C@@H](CCC(=O)O)C(=O)O | 50.1 µM (active)

Reference: ChEMBL document CHEMBL1201862, “PubChem BioAssay data set” (2004)
